Values joined by “and” are separate entries in the source; they are usually repeats but may differ in a detail not shown here. Identical values can stand only once. Inconclusive results are not listed. Where a call stands in place of a potency, no number is given. Values without a mark were called inactive. Active and inactive are the calls of the source. The call rests on the fitted dose curve; in most records, active means well fitted cell-killing curve with a large enough effect in the repeat runs; inconclusive means weak or mixed curves, or effect the other way; inactive means no such curve, though single readings can be large or run the other way.
Potency means the concentration at half of the fitted maximal effect.

A short description of this experiment: qHTS assay to identify small molecule antagonists of the thyroid receptor (TR) signaling pathway - cell viability counter screen (AID 743064). Further: nearly all actives have a fitted effect of over 50% in size. Conditions: GH3.TRE-Luc viability, CellTiter-Fluor, 24 h; series mostly up to 70.3 µM. The text has this: National Center for Advancing Translational Sciences [NCATS]
NIH Chemical Genomics Center [NCGC]
U.S. Environmental Protection Agency [EPA]
National Institutes of Environmental Health Sciences [NIEHS]
National Toxicology Program [NTP]
U.S. Food and Drug Administration [FDA]
Thyroid receptor (TR), a nuclear hormone receptor, plays an important role in development, proliferation, differentiation, metabolism, brain function, and cardiovascular system. […] To profile the Tox21 10K compound library in TR signaling, a cell-based GH3-TRE-Luc assay (GH3.TRE-Luc cell line, developed by the laboratory of Dr. Albertinka J. Murk, Wageningen University) was used to measure the inhibition of TR. GH3 (rat pituitary tumor) cells stably expressing a TR activity sensor consisting of two TR response elements and a luciferase reporter gene. The cytotoxicity of the Tox21 compound library against the GH3.TRE-Luc cell line was tested in parallel by measuring the cell viability using CellTiter-Fluor assay (Promega, Madison, WI) in the same wells.
Tox21 Assay Protocol Summary:
GH3.TRE-Luc cells were dispensed at 1500 cells/4 uL/well into 1536-well white solid bottom plates using a Multidrop Combi dispenser (Thermo Fisher Scientific Inc., Waltham, MA). After the assay plates were incubated at 37 C for 4 hours, 23 nL of library compound or DMSO controls was transferred to the assay plates by a pintool station (Kalypsys, San Diego, CA), followed by addition of 1 ul of T3 (1 nM, final concentration in the wells) to stimulate TR transactivation. The assay plates were incubated at 37 C for 23.5 h, and then 1 uL of CellTiter-Fluor reagent (Promega, Madision, WI) of measuring cytotoxicity was added to each well using a Bioraptr Flying Reagent Dispenser (FRD) workstation (Beckman Coulter, Indianapolis, IN, USA). The plates were incubated at 37C and 5% CO2 for additional 30 min, and fluorescence intensity was measured by a ViewLux plate reader (PerkinElmer, Shelton, CT).
(In general: qHTS replaces the single test concentration by a dilution series.)
On to `[C-]1=CC=CC1.[Cl][Zr+2][Cl].c1cc[cH-]c1`, for which the Potency result was “inactive”.

Turning to `CCCCc1ccccc1`, the Potency result is “inactive”.

Consider `O=[N+]([O-])c1ccc(CCl)cc1`, for which the Potency result was “inactive”.

Regarding `Cc1ccc(C)c2ccccc12`, the Potency entry was “inactive”.

For the compound `COc1c2c(cc3c1OCO3)CCN(C)C2`, the Potency result is “inactive”.

On to `CC(Cc1ccc(O)cc1)NCC(O)c1cc(O)cc(O)c1` (stereo not given), for which the Potency entry is “inactive”.

On to `O=[N+]([O-])c1cc(C(F)(F)F)c(Cl)c([N+](=O)[O-])c1Nc1ncc(C(F)(F)F)cc1Cl`, for which the Potency was 5.45 µM (active).

Consider `O=S1OCC2C(CO1)C1(Cl)C(Cl)=C(Cl)C2(Cl)C1(Cl)Cl` (stereo not given), for which the Potency was 61.2 µM (active) and 54.4 µM (active).

Consider `CN1CCc2cc(Cl)c(O)cc2[C@H]2c3ccccc3CC[C@@H]21`, for which the Potency is 13.3 µM (active).

As for `CC(=O)[O-].CC(=O)[O-].O.O.[Zn+2]`, the Potency entry was “inactive”.

On to `COc1cnc(OC)n2nc(NS(=O)(=O)c3c(OCC(F)F)cccc3C(F)(F)F)nc12`, for which the Potency entry is “inactive”.

Turning to `Fc1ccc(C(OCCN2CCN(CCCc3ccccc3)CC2)c2ccc(F)cc2)cc1`, the Potency was 9.44 µM (active).

As for `COCCC#N`, the Potency entry is “inactive”.

Turning to `CC(C)=CC1C(C(=O)OC(C#N)c2cccc(Oc3ccccc3)c2)C1(C)C` (stereo not given), the Potency result is “inactive”.

Take `CCC[CH2][Sn]([CH2]CCC)([O]C(C)=O)[O]C(C)=O`: the Potency is 19.5 µM (active).

Consider `Cc1nn(-c2cc(NS(C)(=O)=O)c(Cl)cc2Cl)c(=O)n1C(F)F`, for which the Potency result is “inactive”.

Consider `Cc1cnc2c(C(=O)O)c(Cl)ccc2c1`, for which the Potency result was “inactive”.

Regarding `Clc1ccc(C(c2ccc(Cl)cc2)C(Cl)Cl)cc1`, the Potency is 24.7 µM (active) and 68.6 µM (active).

Regarding `O=C(N[C@@H]1N=C(c2ccccc2F)c2cccc3c2N(CC3)C1=O)c1cc2ccccc2[nH]1`, the Potency result is “inactive”.

On to `CC(=O)C(Cl)C(=O)N(C)C` (stereo not given), for which the Potency entry was “inactive”.

As to `CC[C@]1(O)CC[C@H]2[C@@H]3CCC4=CCCC[C@@H]4[C@H]3CC[C@@]21C`, the Potency entry is “inactive”.

For `COc1ccc2c(c1OC)C(=O)O[C@@H]2[C@H]1c2cc3c(cc2CCN1C)OCO3`, the Potency is 6.79 µM (active).

For the compound `CC(=O)[O-].CC(=O)[O-].CC(=O)[O-].[Sb+3]`, the activity change, negative = cytotoxic was 15.9% [at 8.44 µM].

Turning to `O=S(=O)(NS(=O)(=O)C(F)(F)F)C(F)(F)F`, the Potency entry is “inactive”.

Turning to `O=[N+]([O-])c1ccc(Cl)c(Cl)c1Cl`, the Potency entry is “inactive”.

In the case of `Cc1cc2c3c(c1)C(c1ccccc1)=N[C@@H](NC(=O)c1ccncc1)C(=O)N3CC2`, the Potency result is “inactive”.

Consider `CC(C)C(Nc1ccc(C(F)(F)F)cc1Cl)C(=O)OC(C#N)c1cccc(Oc2ccccc2)c1` (stereo not given), for which the Potency entry was “inactive”.

As to `Oc1ccc2[nH]cc(CCCCN3CC=C(c4ccccc4)CC3)c2c1`, the Potency was 8.41 µM (active).

In the case of `O.O.O.O.O.O.O=S(=O)([O-])[O-].[Ni+2]`, the Potency entry is “inactive”.

For the compound `Brc1cccc(-c2ccccc2)c1`, the Potency result was “inactive”.

Regarding `CC(C)[C@@H](Nc1ccc(C(F)(F)F)cc1Cl)C(=O)OC(C#N)c1cccc(Oc2ccccc2)c1` (stereo not given in full), the Potency entry was “inactive”.

As to `O=C1C[C@@H]2OCC=C3CN4CC[C@]56c7ccccc7N1[C@H]5[C@H]2[C@H]3C[C@H]46`, the Potency entry is “inactive”.

As to `COC(=O)c1ccccc1S(=O)(=O)NC(=O)Nc1nc(C)nc(OC)n1`, the Potency result was “inactive”.

Turning to `CCCCC(CC)COC(=O)OOC(C)(C)C` (stereo not given), the Potency entry was “inactive”.

Consider `Clc1ccc(C(Cl)(Cl)Cl)cc1Cl`, for which the Potency entry was “inactive”.

Take `Nc1ccccc1-c1ccccc1`: the Potency result is “inactive”.

As to `CC(C)c1c(CN(C)C(C)Cc2ccccc2)n(C)n(-c2ccccc2)c1=O` (stereo not given), the Potency result is “inactive”.

Regarding `CC(=O)[O][Sn]([c]1ccccc1)([c]1ccccc1)[c]1ccccc1`, the Potency was 0.172 µM (active).

As for `N#Cc1ccc(N(CC(N)=O)CC(F)(F)F)cc1C(F)(F)F`, the Potency result was “inactive”.

Turning to `[Cl-].[Cl-].[Sn+2]`, the Potency entry was “inactive”.
